Screening results from PubChem.
AHR act: activates the human aryl hydrocarbon receptor. P35869. AHR-responsive luciferase reporter cells, luminescence. activation, % at 5 µM. hit rate 2.5% among 320,000; in the data active = activation above about 47%;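 also: 0% = vehicle wells and 100% = reference agonist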
AI-2 QS modul: Vibrio harveyi AI-2 quorum sensing modulation; AID 2094; activity change, % at 7.5 µM; hit rate 0.4% among 300,000; Vibrio harveyi JMH597 AI-2 luminescence/OD600 ratio, 9 h; active compounds read low; strain lacks LuxN and CqsS sensors; 0 = neutral-control median; in the data active = activity change below about -75%, passing the limit was not always enough;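 also: luminescence divided by OD600 gain over 9 h not by final OD600 alone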
NR3A LBD binder: NR3A (human) ligand-binding domain modulation | Tm shift relative to glycine control, % at 25 µM | hit rate 2.5% among 340,000 | NR3A LBD differential scanning fluorimetry, Tm shift; 0% = protein alone, 100% = glycine-bound protein;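 active = melting temperature shift of at least 10% of the positive control shift, at one fixed dose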
Cardio protect: myocardial damage modulation in H9c2 cells | H9c2 cardiomyocytes, H2O2 injury protection, ATPLite, 2 h | AID 588492 | protection from H2O2 cell death, % at 20 µM | hit rate 0.63% among 360,000;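 active = compounds giving at least 50% protection of heart cells from peroxide-induced death in the single-dose screen, raw or plate-pattern-corrected value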;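 also: 0% = DMSO wells with peroxide and 100% = DMSO wells without peroxide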
NTR1 ag: activates human neurotensin receptor 1; P30989; NTR1-U2OS beta-arrestin-GFP spot imaging, agonist mode; activation, % at 20 µM; hit rate 0.17% among 330,000;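 active = activation at or above 40% of the spot to cytoplasm intensity ratio, with at least 20 cells analyzed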;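 also: 0% = DMSO without peptide and 100% = 100 nM NTR1 peptide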
Target sequence (P30989 whole entry, looked up): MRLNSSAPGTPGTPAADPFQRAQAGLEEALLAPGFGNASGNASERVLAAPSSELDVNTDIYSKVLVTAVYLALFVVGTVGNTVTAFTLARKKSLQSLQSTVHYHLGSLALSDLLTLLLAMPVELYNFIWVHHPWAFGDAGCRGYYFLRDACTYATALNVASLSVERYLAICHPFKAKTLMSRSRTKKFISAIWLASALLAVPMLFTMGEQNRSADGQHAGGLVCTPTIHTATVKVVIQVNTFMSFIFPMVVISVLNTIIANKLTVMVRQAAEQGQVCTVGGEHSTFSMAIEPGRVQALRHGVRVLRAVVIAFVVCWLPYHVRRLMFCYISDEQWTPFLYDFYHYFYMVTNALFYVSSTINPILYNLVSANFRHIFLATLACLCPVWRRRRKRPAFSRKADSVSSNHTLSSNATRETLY
Mot1-301 SUMO: inhibitors of SUMOylation pathway: yeast Mot1-301 growth rescue. S. cerevisiae Mot1-301 growth rescue, ATP luminescence, 38.5C; percent above DMSO median, 100 means doubled. growth rescue, % at 18.8 µM. hit rate 1% among 320,000;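 active = every valid replicate shows activation above 250% relative to neutral control wells; inactive = the rest, any valid replicate at or below 250%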;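 also: OY570 slx delta 5 strain wells were the positive control but not used for scaling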
* marks the source's active call; other numbers are inactive results; u = inconclusive; x = not tested or not shown. Most compounds without a hit are left out; they make up all but 6.2% or so of the library.

SMILES | AHR act | AI-2 QS modul | NR3A LBD binder | Cardio protect | NTR1 ag | Mot1-301 SUMO
Cc1ncc(CN2CCCC(C(=O)c3cccc(OC(C)C)c3)C2)s1 (stereo not given) | 5 | 17 | -2 | -2 | 0 | 295*
Cc1cc(N(CCCl)CCCl)ccc1C=NNC(=O)Cc1cc(=O)oc2cc(O)ccc12 | x | x | 11* | -6 | x | x
CC(=O)O[C@H]1[C@H]2O[C@]23[C@@H]2CC[C@]4(O)C[C@@H](O)CC[C@]4(C)C2CC[C@]3(C)[C@H]1c1ccc(=O)oc1 (stereo not given in full) | 2 | x | 2 | -1 | 0 | 6
CCS(=O)(=O)Nc1cccc(C(=C2CCCCC2)c2cnc[nH]2)c1 | 58* | x | -1 | -13 | 6 | -3
COc1cc(/C=C2\C(=O)NC(=O)N(c3ccccc3)C2=O)cc(OC)c1O | 4 | 18 | 11* | 3 | 4 | -19
CC(C)=CCc1c(O)cc2c(c1O)C(=O)CC(c1ccc(O)cc1)O2 (stereo not given) | 42 | 4 | 26* | -9 | 37 | 32
COc1cc(Br)cc(CN2CCN(C)CC2)c1O | -1 | 12 | 11* | 4 | 0 | 4
NS(=O)(=O)c1ccc(N=Cc2c(O)n(C3CCCCC3)c(=O)n(C3CCCCC3)c2=O)cc1 | -1 | 60 | 14* | -16 | 16 | -16
CCCN1CCc2cccc3c2[C@H]1Cc1ccc(O)c(O)c1-3 | 1 | 18 | 0 | 51* | 2 | -1
Oc1c(Br)c(Br)c(Br)c(Br)c1Br | -1 | x | 32* | -8 | 6 | 34
CCC1(c2ccccc2)C(=O)NC(=O)NC1=O | -1 | x | 0 | 4 | 0 | x
O=c1[nH]c2ccccc2n1C1CCN(C(c2cc3ccccc3o2)c2nnnn2-c2ccc3c(c2)OCCO3)CC1 (stereo not given) | x | x | x | 30 | x | x
COc1ccc(C(=O)C2CCCN(CCc3ccccc3)C2)cc1OC (stereo not given) | x | x | x | -6 | x | x
COc1ccc2c(c1OC)C(=O)OC2c1c(O)n(Cc2ccc(F)cc2)c(=O)[nH]c1=O (stereo not given) | 2 | 18 | 12* | 0 | 0 | x
Cc1ccccc1-n1c(O)c(/C=N/Nc2nc3c(c(=O)n(C)c(=O)n3C)n2C)c(=O)[nH]c1=S | 20 | 13 | -3 | 8 | 2 | -13
O=C1NCN(c2ccccc2)C12CCN(C(c1cc3ccccc3o1)c1nnnn1Cc1ccccc1)CC2 (stereo not given) | x | x | x | 5 | x | x
O=C1NCN(c2ccccc2)C12CCN(C(c1ccnc3ccccc13)c1nnnn1-c1ccc3c(c1)OCCO3)CC2 (stereo not given) | x | x | x | 9 | x | x
CN(C)C(=O)Oc1ccc(Br)cc1C(=O)Nc1ccc(F)c(Cl)c1 | 67* | 11 | -4 | 3 | 2 | 2
Cc1ccc(O)c(C(=O)c2cc(C(=O)NCCC(C)C)c(=O)n(CCC(C)C)c2)c1 | 1 | 32 | -6 | -8 | 5 | 9
O=C(Nc1ccc(F)cc1)c1c(O)c2c(n(Cc3ccccc3)c1=O)CCCC2 | 5 | 11 | 11* | -3 | -2 | -22
O=c1[nH]c(O)c(/C=C2/C=CC(c3cc(Cl)ccc3Cl)=N2)c(=O)[nH]1 | 0 | 28 | -3 | -16 | 46* | 247
O=[N+]([O-])c1ccc(N2CCCC2)c(F)c1Br | -5 | 21 | 0 | -10 | 5 | -6
COC[C@H]1OC(=O)c2coc3c2[C@@]1(C)C1=C(C3=O)[C@@H]2CCC(=O)[C@@]2(C)C[C@H]1OC(C)=O | x | x | -2 | -3 | x | x
COc1cc(/C=C/c2nc3ccccc3c(=O)n2-c2ccc(O)cc2)ccc1O | 4 | 31 | -3 | 66* | 7 | 4
Cc1ccccc1NP(=O)(Oc1ccccc1F)Oc1ccccc1F | 0 | 8 | 11* | 73* | 4 | -13
SMILES | AHR act | AI-2 QS modul | NR3A LBD binder | Cardio protect | NTR1 ag | Mot1-301 SUMO
COc1ccc2c(c1)CC1(CN2C)C(=O)NC(=O)N(c2ccc(C)cc2)C1=O (stereo not given) | 52* | 12 | 2 | 3 | 0 | -14
O=[N+]([O-])c1ccc(Cl)c([N+](=O)[O-])c1 | -4 | x | 1 | -43 | 20 | -21
Cc1cccc(C(=O)NC(Oc2ccccc2)C(Cl)(Cl)Cl)c1 (stereo not given) | 50* | 11 | 0 | 1 | 1 | 0
Oc1ccc(CC2CC3CCN2CC3)cc1O (stereo not given) | -1 | -1 | 0 | 11 | 1 | 5
CN1c2ccc([N+](=O)[O-])cc2CC2(C(=O)NC(=O)N(c3ccc(Br)cc3)C2=O)C1c1ccccc1 (stereo not given) | 76* | 21 | -6 | -8 | 7 | 1
O=c1c2ccccc2nc(/C=C/c2ccc3c(c2)OCO3)n1-c1ccccc1 | 8 | -6 | -7 | 39 | -2 | 143
COC1C(O)C(C)OC(OC2C(Oc3cccc4c(O)c5c(=O)oc6ccc(C)c7c(=O)oc(c34)c5c67)OC(C)C(O)C2O)C1O (stereo not given) | x | x | 2 | -3 | x | x
C=CCNC(=S)Nc1ccc(OC(=O)Nc2ccc(Cl)c(Cl)c2)cc1 | x | x | 21* | -12 | x | x
CNC(=O)Oc1ccc(-c2cn3cc(C)ccc3n2)cc1 | -7 | -1 | 24* | -24 | 1 | 1
CNc1ccc2nc3ccccc3[n+](C)c2c1 | 10 | 10 | 12* | -16 | -2 | -33
Cc1ccsc1C(=O)C1CCCN(Cc2ccn[nH]2)C1 (stereo not given) | 2 | 18 | 2 | 6 | 0 | -6
Cc1cc(/C=C2\C(=O)NC(=O)N(c3ccc(Cl)cc3)C2=O)c(C)n1-c1sc2c(c1C#N)CCCC2 | 5 | 18 | 2 | -14 | 2 | -4
O=C1NC(=O)C(=Cc2ccc(-c3ccc(Cl)cc3)o2)C(=O)N1 | 2 | u | 0 | -9 | 41* | -3
Oc1c(Br)cc(Br)cc1Br | -1 | x | 3 | -3 | 0 | 157
O=c1[nH]c2ccccc2n1C1CCN(C(c2ccccc2OC(F)(F)F)c2nnnn2Cc2ccccc2)CC1 (stereo not given) | x | x | x | -3 | x | x
CCOC(=O)c1c(C)n(Cc2ccco2)c2ccc(OC)cc12 | 8 | -10 | 1 | 4 | 11 | -15
CCOP(=O)(OCC)C(NC(=O)c1cccc2ccccc12)C(Cl)(Cl)Cl (stereo not given) | 3 | 9 | -1 | -2 | 0 | -10
NC(Cc1ccc(Cl)cc1)c1csc(Nc2ncccn2)n1 (stereo not given) | x | x | x | 5 | x | x
Oc1c(Cl)cccc1Cc1cc(Cl)cc(Cl)c1O | x | x | 12* | -26 | x | x
CC(C)CCNC(=O)c1c(N)n(Cc2ccc3c(c2)OCO3)c2nc3ccccc3nc12 | 1 | 16 | 32* | -19 | 15 | 9
Clc1ccccc1Nc1ncnc(-n2cccc2)n1 | 101* | 21 | 6 | -4 | 1 | x
CN1[C@@H]2CCC[C@H]1CC(=O)C2 | x | x | -4 | 3 | x | x
O=[N+]([O-])c1cc(O)c(O)c([N+](=O)[O-])c1 | 1 | x | -12 | 4 | -1 | -2
